Data reported in PubChem BioAssay AID624330 (Southern Research Specialized Biocontainment Screening …, 2012).
Where “and” joins values, the source holds several entries; their conditions need not be identical. Equal values may be shown once. The campaign covered roughly 340,000 compounds. About 2,100 (0.62%) were called active. Only a sample is shown. Results with a measured potency or affinity are listed apart. Values without a mark were called inactive.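 The calls were made as follows: active = first-screen hits whose inhibition reached a set limit at any dose in the follow-up dose series; inconclusive = inhibition above the set first-screen limit but never retested; inactive = the rest.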

The compounds below were run against Rac GTPase-activating protein 1 (Homo sapiens) (UniProt Q9H0H5) (assay: MgcRacGAP GTPase-activating activity inhibitors, confirmation, biochemical, ADP Hunter fluorescence, primary and confirmatory (AID 624330;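 also: fluorescence reports GDP produced by GAP-driven GTP hydrolysis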)). Details: MgcRacGAP-stimulated Rac1 GTP hydrolysis, at 30 µM, hits give high values, GST-tagged Rac1 F28L mutant substrate.
Chain of Rac GTPase-activating protein 1 (Homo sapiens) (Q9H0H5 whole entry, looked up): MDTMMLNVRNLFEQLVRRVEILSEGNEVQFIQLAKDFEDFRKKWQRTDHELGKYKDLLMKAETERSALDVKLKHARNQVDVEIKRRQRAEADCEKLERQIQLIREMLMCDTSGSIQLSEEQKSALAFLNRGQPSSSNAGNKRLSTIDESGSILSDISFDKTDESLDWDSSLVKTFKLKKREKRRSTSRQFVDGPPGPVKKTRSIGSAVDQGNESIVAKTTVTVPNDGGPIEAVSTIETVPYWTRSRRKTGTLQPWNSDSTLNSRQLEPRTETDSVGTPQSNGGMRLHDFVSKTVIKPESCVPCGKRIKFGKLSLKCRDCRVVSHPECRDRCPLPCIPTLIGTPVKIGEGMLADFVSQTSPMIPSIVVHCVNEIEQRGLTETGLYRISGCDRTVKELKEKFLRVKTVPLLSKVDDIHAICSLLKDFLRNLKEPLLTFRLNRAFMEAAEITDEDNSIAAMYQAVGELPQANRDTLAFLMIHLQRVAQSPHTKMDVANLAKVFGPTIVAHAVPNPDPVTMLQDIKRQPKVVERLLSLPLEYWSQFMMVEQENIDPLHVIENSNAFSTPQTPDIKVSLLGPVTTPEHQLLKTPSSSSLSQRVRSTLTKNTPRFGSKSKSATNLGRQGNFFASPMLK

| Compound | inhibition |
| --- | --- |
| O=C(NCc1ccco1)C1CC(c2cc(C(F)(F)F)cc(C(F)(F)F)c2)=NO1 (configuration not stated) | 6.53% |
| COc1cc2c(cc1NC(=O)CN(C)Cc1nc3ccccc3c(=O)[nH]1)oc1ccccc12 | 5.31% |
| O=C(Nc1ccc(Cl)cc1Cl)NC1CCN(S(=O)(=O)c2ccc(F)cc2)CC1 | 9.28% |
| Cc1ccc(-c2ccc(/C=N/NC(=O)Cc3nnc(N)s3)o2)cc1Cl | 7.23% |
| COc1ccc(S(=O)(=O)N2CCOCC2)cc1NC(=O)c1cc(C)oc1C | 6.98% |
| O=C(Cn1nc(-c2ccccc2)c2ccccc2c1=O)Nc1ccc(F)cc1 | 5.93% |
| CCn1c(=O)n(CC(=O)Nc2ccc(F)cc2)c(=O)c2ccccc21 | 12.4% |
| O=C(Cn1sc2ccccc2c1=O)Nc1ccc(Cl)cc1 | 31.2% |
| O=C(Cn1sc2ccccc2c1=O)Nc1ccc(Br)cc1 | 31.7% |
| O=c1c(-c2ccc(Br)cc2)[n+]([O-])c2ccccc2n1OCc1ccccc1 | -0.43% |
| CSc1ccc(Cn2nnc(C(=O)Nc3ccc(C)c(C)c3)c2N)cc1 | 8.18% |
| Cn1c(SCC(=O)Nc2cccc(F)c2)nnc1-c1cc2ccccc2o1 | 7.89% |
| Nc1ccc(NC(=O)c2cccs2)cc1 | 24% |
| CC1=C(C(=O)NCCc2ccc(C)cc2)C2(CCC(C)CC2)OC1=O (configuration not stated) | 7.59% |
| O=C(Nc1ccccc1Cl)c1ccccc1 | 6.83% |
| O=C(NC1=C(Nc2ccc(Cl)cc2)C(=O)c2ccccc2C1=O)c1ccccc1 | 6.16% |
| C/C(=N\NC(=O)C(O)c1ccccc1)c1cccnc1 (configuration not stated) | 2.12% |
| O=C(N/N=C/c1ccc(N2CCOCC2)s1)c1ccc(NS(=O)(=O)c2cccs2)cc1 | 18.4% |
| COc1ccc(C(=O)N/N=C/c2ccc(N3CCOCC3)o2)cc1OC | 14.2% |
| Nc1ccc(C(=O)N/N=C/c2sc(N3CCOCC3)nc2-c2ccccc2)cc1 | 12% |
| O=C(NN=Cc1ccc(N2CCOCC2)s1)c1ccc([N+](=O)[O-])cc1 | 9.59% |

| Compound | inhibition |
| --- | --- |
| COc1ccc(C(=O)N/N=C/c2sc(N3CCOCC3)nc2-c2ccccc2)cc1OC | 7.1% |
| O=C(N/N=C/c1ccc(N2CCOCC2)s1)c1ccccc1Cl | 25.1% |
| CCCNC(=O)CSC1=N/C(=C/c2ccc(F)cc2)C(=O)N1CC | -5.26% |
| CCC(=O)NC(=S)Nc1ccc(S(=O)(=O)NC(C)C)cc1 | -11.4% |
| O=C(COC(=O)C1CCC1)Nc1cccc(Cl)c1 | 2.49% |
| O=C(NC1CCCCC1)C(c1ccncc1)N(C(=O)c1csnn1)c1ccc(F)cc1 (configuration not stated) | 0.4% |
| CC1=CCC2C(=O)N(c3ccccc3OC(=O)c3ccccc3F)C(=O)C2C1 (configuration not stated) | 2.92% |
| C=CCC1CCC/C(=N\NS(=O)(=O)c2ccc(C)cc2)C1 (configuration not stated) | -4.06% |
| Nc1ccn(CCCN2CCN(C(=O)C3CC3)CC2)c(=O)n1 | 15.1% |
| COc1cc(C2c3[nH]c4ccccc4c3C[C@H]3C(=O)N(CCO)CC(=O)N23)cc(OC)c1OC (some centres not stated) | 8.37% |
| Cc1c(C(=O)N2CCN(S(=O)(=O)c3ccccc3)CC2)oc2ccccc12 | 3.82% |
| O=C(Nc1ccccc1)N1CCc2scc[n+]2-c2ccccc21 | 16.9% |
| O=C(NCc1nnc(SCC(=O)N2CCOCC2)o1)c1c(F)cccc1F | 7.33% |
| O=C(NNc1c(Cl)cccc1Cl)c1sccc1Cl | 6.69% |
| COc1ccc(Nc2cccc3ccccc23)cc1 | 31.6% |
| COc1ccc(Nc2cccccc2=O)cc1 | 7.45% |
| COc1ccc(C(=O)Nc2ccc3ccccc3c2)cc1 | 3.97% |
| COc1ccc(NC(C)=O)c(C)c1 | -3.51% |
| O=C(Nc1ccc(S(=O)(=O)Nc2ncccn2)cc1)c1ccccc1 | 2.75% |
| CCc1cccc(CC)c1NC(=O)CN1CCN(c2ccccc2)CC1 | 20.5% |
| COc1ccc(OC)c(CN2CCN(C(=O)c3cc(S(=O)(=O)Nc4ccccc4OC)ccc3C)CC2)c1 | -2.48% |

| Compound | inhibition |
| --- | --- |
| COc1ccccc1NS(=O)(=O)c1ccc(C)c(C(=O)N2CCCC2)c1 | -1.95% |
| COc1cc(C(O)P(=O)(OCCC(C)C)c2ccc(N(C)C)cc2)cc(OC)c1OC (configuration not stated) | -1.91% |
| CN(C)/C=N/c1ncc(C(=O)c2ccc(Cl)cc2)s1 | 3.44% |
| CN(C)/C=N/c1ncc(C(=O)c2ccccc2)s1 | 7.32% |
| COc1ccc(CC(=O)NNC(=O)c2cc(Cl)ccc2OC)cc1 | -0.57% |
| CC(Oc1ccccc1)C(=O)NC1C(=O)N2C1SC(C)(C)C2C(=O)O (configuration not stated) | 6.29% |
| COc1ccccc1Nc1ccc(Nc2ccccc2OC)nn1 | -7.41% |
| Cc1ccc(Nc2nc3ccccc3o2)cc1F | 1.08% |
| O=C1c2ccccc2C(=O)N1CSc1nnc(Nc2ccccc2F)s1 | 5.49% |
| COc1ccccc1Nc1nc(C)cs1 | 0.84% and 0.19% |
| Cc1nc(CSc2nnc(Nc3cccc(C)c3C)s2)cs1 | 4.77% |
| Cc1nnc(Nc2ccc(Cl)cc2)s1 | -3.99% |
| Cc1nnc(Nc2ccccc2F)s1 | 8% |
| Cc1cccc(Nc2nc3ccccc3s2)c1C | 0.63% |
| Cc1cc(C)n(C(=O)c2c([N+](=O)[O-])cnn2C)n1 | -7.87% |
| O=C(Cc1ccc(F)cc1)Nc1cccc2cccnc12 | 5.65% |
| Cc1ccc(Sc2cnccc2C#N)cc1 | -14.2% |
| COC(=O)c1cc(C(=O)OCC(=O)N(C)C2CCS(=O)(=O)C2)cc([N+](=O)[O-])c1 (configuration not stated) | -3.52% |
| CC1Sc2ccc(S(=O)(=O)N3CCC(C(=O)NCCc4ccccc4)CC3)cc2NC1=O (configuration not stated) | 6.85% |
| COc1cc(C2NC(=O)NC(c3ccccc3)=C2C(C)=O)c(Br)c(Br)c1O (configuration not stated) | 25.1% |
